# Results published in PubChem BioAssay (Tox21).
# Records with an inconclusive call do not appear. Calls of active or inactive are those of the source. The call rests on the fitted dose curve; in most records, active means well fitted cell-killing curve with a large enough effect in the repeat runs; inconclusive means weak or mixed curves; inactive means flat fitted curve, though single readings scatter.
# Assay: qHTS RealTime-Glo MT Cell Viability Assay in HepG2 cells - 24 hour (AID 1224867); further: nearly all actives have a fitted effect of over 50% in size
# Conditions: RealTime-Glo luminescence; series mostly up to 76.8 µM
# Description: U.S. Tox21 Program National Center for Advancing Translational Sciences [NCATS] NIH Chemical Genomics Center [NCGC] U.S. Environmental Protection Agency [EPA] National Institutes of Environmental Health Sciences [NIEHS] National Toxicology Program [NTP] U.S. Food and Drug Administration [FDA] Tox21 Assay Overview: Measure of cell viability is critical in the cell-base assay. Analysis of cell viability is necessary for the characterization of cell responses to cytotoxic drugs and environmental stress. A RealTime-Glo MT Cell Viability Assay to monitor cell viability in real time of continues cell culture during 40 hours of compound treatment was used to screen Tox21 10K library compounds in HepG2 cells. The RealTime-Glo MT Cell Viability Assay is a nonlytic, homogeneous, bioluminescent method to measure cell viability in real time using a simple, plate-based method. The assay involves adding NanoLuc luciferase and a cell-permeant prosubstrate to cells in culture. Viable cells reduce the proprietary prosubstrate to generate a substrate for NanoLuc luciferase. This substrate diffuses from cells into the surrounding culture medium, where it is rapidly used by the NanoLuc Enzyme to produce a luminescent signal. The signal correlates with the number of viable cells, making the assay well suited for cytotoxicity studies.
# Tox21 Assay Protocol Summary: The mixture of HepG2 cell suspension and reagents were dispensed at 600cells/6 ul/well in 1536-well tissue culture treated black solid bottom plates using a Multidrop dispenser. After the assay plates were incubated at a 37 C/5% CO2 incubator for 5 hours, 23 nL of compounds dissolved in DMSO, positive and negative controls was transferred to the assay plate by a pintool work station. The plates were incubated at 37 C for 40 hours. The luminescence intensity were measured at 0h, 8h, 16h, 24h, 32h and 40h time points using ViewLux plate reader during compound treatment.
row,SMILES,outcome
1,O=C(O)Cc1ccccc1,inactive
2,Nc1cccc(Cl)c1,inactive
3,Cl[C@H]1OCCO[C@@H]1Cl,inactive
4,CNCC(O)c1ccc(O)cc1 (stereo not given),inactive
5,CN(C)CCC#N,inactive
6,Cc1ccccc1N,inactive
7,COP(=S)(OC)SCN1C(=O)c2ccccc2C1=O,inactive
8,CNc1cnn(-c2cccc(C(F)(F)F)c2)c(=O)c1Cl,inactive
9,C=CC#N,inactive
10,C/C=C/c1ccc2c(c1)OCO2,inactive
11,CSc1nnc(C(C)(C)C)c(=O)n1N,inactive
12,ClC(Cl)c1ccccc1,inactive
13,O=C(O)C1C(C(=O)O)C2(Cl)C(Cl)=C(Cl)C1(Cl)C2(Cl)Cl (stereo not given),inactive
14,N#CN=C(N)N,inactive
15,CCCCCCCCCCCCCCCCCC(=O)O,inactive
16,OCc1ccco1,inactive
17,O=[N+]([O-])c1ccc(Cl)c(Cl)c1,inactive
18,Nc1ccc([As](=O)(O)O)cc1,inactive
19,Cc1cc(Cl)ccc1OC(C)C(=O)O (stereo not given),inactive
20,OC[C@@H](O)[C@H]1O[C@@H]2O[C@H](C(Cl)(Cl)Cl)O[C@@H]2[C@H]1O,inactive

row,SMILES,outcome
1,CC12CC1(C)C(=O)N(c1cc(Cl)cc(Cl)c1)C2=O (stereo not given),inactive
2,Clc1cnc(Oc2ccc(Oc3ncc(Cl)cc3Cl)cc2)c(Cl)c1,inactive
3,O=[N+]([O-])c1cc([As](=O)(O)O)ccc1O,inactive
4,CCOc1ccc(N)cc1,inactive
5,Cc1ccc(N)cc1,inactive
6,Cc1cccc(N)c1,inactive
7,Nc1ncc([N+](=O)[O-])s1,inactive
8,CNC(=O)O/N=C/C(C)(C)S(C)(=O)=O,inactive
9,[N-]=[N+]=CC(=O)OC[C@H](N)C(=O)O,inactive
10,Oc1c(Br)cc(Br)cc1Br,inactive
11,COP(=S)(OC)Oc1ccc(SC)c(C)c1,inactive
12,O=[N+]([O-])c1ccc(Cl)cc1,inactive
13,CN(C)C(=O)C(c1ccccc1)c1ccccc1,inactive
14,O=C(O)C(Br)Br,inactive
15,OCCCCO,inactive
16,CCOP(=S)(OCC)Oc1cc(C)nc(C(C)C)n1,inactive
17,O=C(O)CCCc1ccc(N(CCCl)CCCl)cc1,inactive
18,c1ccc2c(c1)CCCC2,inactive
19,Cc1cccc(C)c1N,inactive
20,CCOP(=S)(OCC)Oc1ccc([N+](=O)[O-])cc1,inactive
